Assay results from PubChem BioAssay (Tox21).
Where “and” joins values, the source holds several entries; their conditions need not be identical. Equal values may be shown once. A number with no mark means an inactive call. Inconclusive results are not listed. Where a call stands in place of a potency, no number is given. Calls of active or inactive are those of the source. Unless noted, the call rests on the fitted dose curve; in most records, active means well fitted curve in the direction sought with a large enough effect in the repeat runs; inconclusive means weak or mixed curves; inactive means no such curve, though single readings can be large; an effect the other way counts as inactive or inconclusive.

Tests used:
[1] = qHTS assay to identify small molecule antagonists of the constitutive androstane receptor (CAR) signaling pathway - cell viability counter screen (AID 1224837); further: nearly all actives have a fitted effect of over 45% in size
Summary of the method: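 Read-out: CellTiter-Fluor fluorescence after 23 hr at 37 C/5% CO2. Cells: HepG2 double-stable for hCAR and CYP2B6-2.2kb. Compounds tested at 15 concentrations in the presence of CITCO, final concentration 50 nM.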

[2] = target: Nuclear receptor subfamily 1 group I member 3 (Homo sapiens) (UniProt Q14994); assay: qHTS assay to identify small molecule antagonists of the constitutive androstane receptor (CAR) signaling pathway (AID 1224838);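 further: HepG2 cells stably expressing hCAR with CYP2B6 luciferase reporter stimulated by CITCO; nearly all actives have a fitted effect of over 40% in size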; further: potency means the concentration at half of the fitted maximal effect
Sequence of Nuclear receptor subfamily 1 group I member 3 (Homo sapiens) (Q14994 whole entry, looked up): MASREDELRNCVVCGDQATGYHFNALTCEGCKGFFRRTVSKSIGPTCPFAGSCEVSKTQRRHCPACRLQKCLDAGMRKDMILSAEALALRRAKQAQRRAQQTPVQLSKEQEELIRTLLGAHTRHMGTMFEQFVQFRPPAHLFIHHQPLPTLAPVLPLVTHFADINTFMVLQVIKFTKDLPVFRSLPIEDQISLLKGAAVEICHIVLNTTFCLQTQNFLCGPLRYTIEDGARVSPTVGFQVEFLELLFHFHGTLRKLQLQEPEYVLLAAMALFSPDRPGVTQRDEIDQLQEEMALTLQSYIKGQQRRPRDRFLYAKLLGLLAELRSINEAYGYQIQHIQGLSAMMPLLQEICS
Summary of the method: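 Read-out: ONE-Glo luciferase luminescence after 30 min at room temperature. HepG2-CYP2B6-hCAR double-stable cells, compounds in 15-point titration plus 50 nM CITCO final, 24 h at 37 C/5% CO2.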

[3] = target: Nuclear receptor subfamily 1 group I member 3 (Homo sapiens) (UniProt Q14994); assay: qHTS assay to identify small molecule agonists of the constitutive androstane receptor (CAR) signaling pathway (AID 1224839); further: nearly all actives have a fitted effect of over 15% in size; further: potency means the concentration at half of the fitted maximal effect;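 on activation: HepG2 cells stably carrying human CAR and a CYP2B6 luciferase reporter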
Summary of the method: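 Luminescence read-out (ONE-Glo, 30 min, room temperature) from double-stable HepG2-CYP2B6-hCAR cells exposed 24 h to 15-point compound series in presence of 0.75 uM PK11195 final.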

[4] = qHTS assay to identify small molecule antagonists of the estrogen related receptor signaling pathway with the pleiotropic PPARgamma coactivator (PGC) from Tox21 10K library - cell viability counter screen (AID 1224840; active means well fitted cell-killing curve with a large enough effect in the repeat runs, not every such curve was filed as active; further: nearly all actives have a fitted effect of over 40% in size)
Summary of the method: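 Fluorescence read-out of CellTiter-Fluor viability reagent, added after cells had been exposed to compound in DMSO for 17.5 h at 37 C; 30 min development at 37 C/5% CO2. Cells: PGC/ERR line, 2,000/well.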

[5] = target: Thyrotropin receptor (Homo sapiens) (UniProt P16473); assay: qHTS assay to identify small molecule agonists of the thyroid stimulating hormone receptor (TSHR) signaling pathway (AID 1224843; calls by dose curve; further: nearly all actives have a fitted effect of over 45% in size)
Sequence of Thyrotropin receptor (Homo sapiens) (P16473 whole entry, looked up): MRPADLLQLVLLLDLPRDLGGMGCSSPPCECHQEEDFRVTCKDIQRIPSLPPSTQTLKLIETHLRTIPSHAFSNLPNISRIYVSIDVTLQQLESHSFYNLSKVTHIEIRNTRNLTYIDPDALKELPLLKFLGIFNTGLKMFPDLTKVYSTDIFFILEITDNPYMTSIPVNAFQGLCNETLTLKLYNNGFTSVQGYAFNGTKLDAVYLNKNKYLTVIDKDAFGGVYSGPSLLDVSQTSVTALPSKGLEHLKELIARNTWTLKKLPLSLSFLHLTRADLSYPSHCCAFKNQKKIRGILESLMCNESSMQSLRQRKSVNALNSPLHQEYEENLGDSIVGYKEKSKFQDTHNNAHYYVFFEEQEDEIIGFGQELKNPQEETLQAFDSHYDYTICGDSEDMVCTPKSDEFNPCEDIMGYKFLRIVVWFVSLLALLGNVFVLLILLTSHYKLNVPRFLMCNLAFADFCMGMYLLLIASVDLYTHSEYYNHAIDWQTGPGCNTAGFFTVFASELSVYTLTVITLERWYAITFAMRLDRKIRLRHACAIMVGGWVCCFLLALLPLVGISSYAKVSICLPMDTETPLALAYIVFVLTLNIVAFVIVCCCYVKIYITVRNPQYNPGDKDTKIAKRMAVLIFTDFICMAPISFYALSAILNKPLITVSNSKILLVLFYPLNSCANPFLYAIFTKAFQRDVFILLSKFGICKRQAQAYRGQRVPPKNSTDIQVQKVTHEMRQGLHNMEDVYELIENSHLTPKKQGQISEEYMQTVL
Summary of the method: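 Agonist-mode screen: TSHR HEK293 cells received test chemicals for half an hour at room temperature, then HTRF cAMP detection reagents for one hour prior to fluorescence measurement. Each chemical ran as a 15-concentration series, triplicated.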

[6] = qHTS assay to identify small molecule agonists of the hypoxia (HIF-1) signaling pathway - cell viability counter screen (AID 1224844; calls by dose curve; further: nearly all actives have a fitted effect of over 50% in size)
Summary of the method: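 CellTiter-Glo luminescence read-out, 30 min RT, taken in the same wells as the beta-lactamase HRE reporter assay; HRE-bla ME-180 cells, 0.5% dialyzed FBS, 17 hr compound treatment at 37C, 5% CO2.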

[7] = qHTS assay to identify small molecule agonists of the hypoxia (HIF-1) signaling pathway (AID 1224846; active means well fitted activation curve with a large enough effect in the signal ratio in the repeat runs, not every such curve was filed as active; the % refers to the signal ratio)
Summary of the method: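 Beta-lactamase FRET read-out (CCF4-AM substrate) from ME-180 cells carrying an HRE-driven bla reporter, after 17 hrs compound exposure at 37C/5% CO2. Cells were seeded at 2,000 per well in 0.5% dialyzed FBS medium and preincubated 5 hrs.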

[8] = qHTS assay to identify small molecule agonists of H2AX - cell viability counter screen (AID 1224847; calls by dose curve; further: top concentration of the series differs between compounds; nearly all actives have a fitted effect of over 30% in size)
Summary of the method: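 CHO-K1 wt, 1000 cells/well, o/n 37C; cpds 15 conc, 3 h 37C, 0.76% DMSO; CellTiter-Glo, 30 min RT, luminescence.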

[9] = qHTS RealTime-Glo MT Cell Viability Assay in HepG2 cells - 24 hour (AID 1224867); further: nearly all actives have a fitted effect of over 50% in size
Summary of the method: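 Tox21 10K library screened in qHTS format on HepG2 cells carrying RealTime-Glo reagents. Compounds were added after a 5 h preincubation, and the luminescent signal from continuous culture was measured repeatedly during 40 h treatment.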

[10] = A CellTox Green Cytotoxicity Assay to monitor cytotoxicity in HEK293 cells - 0 hour (AID 1224869); further: nearly all actives have a fitted effect of over 50% in size
Summary of the method: (§1)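 Read-out: fluorescence of a cell-impermeant cyanine dye staining DNA of dead cells, proportional to cytotoxicity. HEK293, 600 cells/well with reagent, compound (23 nL DMSO) added after 5 h; reads at 0, 8, 16, 24, 32, 40 h.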

[11] = qHTS RealTime-Glo MT Cell Viability Assay in HepG2 cells - 40 hour (AID 1224870); further: nearly all actives have a fitted effect of over 50% in size
Summary of the method: (§2)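 HepG2 cells (600/well) mixed with RealTime-Glo MT reagent, settled 5 h at 37 C/5% CO2 before compound addition. Nonlytic NanoLuc luminescence from viable-cell prosubstrate reduction read repeatedly during 40 h treatment at 37 C.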

[12] = A CellTox Green Cytotoxicity Assay to monitor cytotoxicity in HEK293 cells - 40 hour (AID 1224871); further: nearly all actives have a fitted effect of over 45% in size
Summary of the method: as §1

[13] = qHTS RealTime-Glo MT Cell Viability Assay in HEK293 cells - 16 hour (AID 1224872)
Summary of the method: (§3)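 Luminescence generated by NanoLuc from substrate produced by living HEK293 cells served as the viability signal. Each value reflects the reading at its stated time point during continuous 40 h compound exposure at 37 C.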

[14] = qHTS RealTime-Glo MT Cell Viability Assay in HepG2 cells - 8 hour (AID 1224873); further: nearly all actives have a fitted effect of over 55% in size
Summary of the method: as §2

[15] = qHTS assay to identify small molecule agonists of H2AX (AID 1224845; active means well fitted activation curve with a large enough effect in the signal ratio in the repeat runs, not every such curve was filed as active; the % refers to the signal ratio)
Summary of the method: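 Wild-type CHO-K1 cells, plated overnight, exposed 3hr at 37C to 15 concentrations (0.76% DMSO final). Lysed, then HTRF anti-pH2AX (S139) cryptate and anti-H2AX-d2 antibodies, 24 hr room temperature; 665/620 nm emission read.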

[16] = qHTS RealTime-Glo MT Cell Viability Assay in HEK293 cells - 32 hour (AID 1224868)
Summary of the method: as §3

[17] = qHTS assay to identify small molecule agonists of the estrogen related receptor signaling pathway with the pleiotropic PPARgamma coactivator (PGC) from Tox21 10K library (AID 1224842); further: nearly all actives have a fitted effect of over 15% in size
Summary of the method: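 PGC/ERR reporter cell line, 2,000 cells per well, incubated 6 h at 37 C before 23 nL compound in DMSO was added. After 18 h at 37 C, One-Glo luminescence read following 30 min at room temperature.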

[18] = qHTS assay to identify small molecule antagonists of the estrogen related receptor (ERR) signaling pathway from Tox21 library (AID 1224848)
Summary of the method: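 Quantitative high-throughput format: ERR reporter cells (2,000/well) pre-incubated 6 h, treated 18 h at 37 C with compounds in DMSO alongside positive and negative controls, then read by ONE-Glo luminescence.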

[19] = qHTS assay to identify small molecule agonists of the estrogen related receptor (ERR) signaling pathway from Tox21 library (AID 1224849; calls by dose curve; further: nearly all actives have a fitted effect of over 15% in size); details: ERR reporter cell line, ONE-Glo luciferase, 18 h; at 92.4 µM (top of the series) unless noted
Summary of the method: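 Luminescence readout (ONE-Glo, 30 min RT) after 18 h compound exposure at 37 C of NTP-supplied ERR reporter cells; cells were plated 6 h before compound addition by pin tool.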

[20] = qHTS assay to identify small molecule antagonists of the estrogen related receptor signaling pathway with the pleiotropic PPARgamma coactivator (PGC) from Tox21 10K library (AID 1224841; call rule not given here)
Summary of the method: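 Luminescence read-out (One-Glo luciferase reagent, 30 min at room temperature) from PGC/ERR cells exposed to DMSO-dissolved test compounds for 18 h at 37 C; cells, 2,000 per well, had been preincubated 6 h before compound transfer.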

**Q.** Which Potency [1] does the source give for `CCCC(=O)OCC` here?
**A.** Its Potency is “inactive”.

**Q.** And the Potency [2]?
**A.** Its Potency is “inactive”.

**Q.** And the Potency [3]?
**A.** Its Potency is “inactive”.

**Q.** What about the Potency [4] of the same compound?
**A.** The Potency was “inactive”.

**Q.** What about the Potency [5] of the same compound?
**A.** Its Potency is “inactive”.

**Q.** What about the Potency [6] of the same compound?
**A.** Its Potency is “inactive”.

**Q.** What about the outcome [7] of the same compound?
**A.** The outcome was “inactive”.

**Q.** And the Potency [8]?
**A.** The Potency was “inactive”.

**Q.** And the Potency [9]?
**A.** Its Potency is “inactive”.

**Q.** And the Potency [10]?
**A.** The Potency was “inactive”.

**Q.** And the Potency [11]?
**A.** Its Potency is “inactive”.

**Q.** And the Potency [12]?
**A.** The Potency was “inactive”.

**Q.** What about the Potency [13] of the same compound?
**A.** The Potency was “inactive”.

**Q.** What about the Potency [14] of the same compound?
**A.** The Potency was “inactive”.

**Q.** With `CCCCOC(=O)c1ccccc1C(=O)OCC(CC)CCCC` (stereo unspecified) as the compound, how does the Potency [1] read?
**A.** Its Potency is “inactive”.

**Q.** And the Potency [2]?
**A.** The Potency was “inactive”.

**Q.** And the Potency [3]?
**A.** The Potency was “inactive”.

**Q.** What about the Potency [4] of the same compound?
**A.** Its Potency is “inactive”.

**Q.** What about the Potency [5] of the same compound?
**A.** The Potency was “inactive”.

**Q.** And the Potency [6]?
**A.** Its Potency is “inactive”.

**Q.** What about the Potency [15] of the same compound?
**A.** The Potency was “inactive”.

**Q.** And the outcome [7]?
**A.** Its outcome is “inactive”.

**Q.** And the Potency [8]?
**A.** The Potency was “inactive”.

**Q.** And the Potency [9]?
**A.** The Potency was “inactive”.

**Q.** What about the Potency [16] of the same compound?
**A.** The Potency was “inactive”.

**Q.** What about the Potency [10] of the same compound?
**A.** Its Potency is “inactive”.

**Q.** And the Potency [11]?
**A.** The Potency was “inactive”.

**Q.** And the Potency [12]?
**A.** Its Potency is “inactive”.

**Q.** What about the Potency [13] of the same compound?
**A.** Its Potency is “inactive”.

**Q.** What about the Potency [14] of the same compound?
**A.** The Potency was “inactive”.

**Q.** With `CC(=O)[C@@]1(O)CC[C@H]2[C@@H]3C[C@H](C)C4=CC(=O)CC[C@]4(C)[C@H]3CC[C@@]21C` as the compound, how does the Potency [1] read?
**A.** Its Potency is “inactive”.

**Q.** And the Potency [2]?
**A.** The Potency was “inactive”.

**Q.** What about the Potency [3] of the same compound?
**A.** The Potency was 21.1 µM (active).

**Q.** What about the Potency [4] of the same compound?
**A.** Its Potency is “inactive”.

**Q.** What about the Potency [17] of the same compound?
**A.** The Potency was “inactive”.

**Q.** What about the Potency [5] of the same compound?
**A.** The Potency was “inactive”.

**Q.** And the Potency [6]?
**A.** The Potency was “inactive”.

**Q.** What about the Potency [15] of the same compound?
**A.** Its Potency is “inactive”.

**Q.** And the outcome [7]?
**A.** The outcome was “inactive”.

**Q.** And the Potency [8]?
**A.** The Potency was “inactive”.

**Q.** And the Potency [18]?
**A.** The Potency was 23.7 µM (active).

**Q.** What about the activity change, positive = activation [19] of the same compound?
**A.** The activity change, positive = activation was -36.6% [at 42.5 µM].

**Q.** And the Potency [9]?
**A.** The Potency was “inactive”.

**Q.** What about the Potency [10] of the same compound?
**A.** The Potency was “inactive”.

**Q.** And the Potency [11]?
**A.** The Potency was “inactive”.

**Q.** What about the Potency [12] of the same compound?
**A.** Its Potency is “inactive”.

**Q.** And the Potency [14]?
**A.** Its Potency is “inactive”.

**Q.** For `Cn1sccc1=O`, which Potency [1] is on record?
**A.** The Potency was “inactive”.

**Q.** And the Potency [2]?
**A.** Its Potency is 24.3 µM (active).

**Q.** What about the Potency [3] of the same compound?
**A.** Its Potency is “inactive”.

**Q.** What about the Potency [4] of the same compound?
**A.** The Potency was “inactive”.

**Q.** What about the Potency [20] of the same compound?
**A.** The Potency was “inactive”.

**Q.** And the Potency [8]?
**A.** The Potency was “inactive”.

**Q.** What about the Potency [18] of the same compound?
**A.** The Potency was 48.6 µM (active).

**Q.** What about the activity change, positive = activation [19] of the same compound?
**A.** Its activity change, positive = activation is -14.6% and -29.4%.

**Q.** What about the Potency [9] of the same compound?
**A.** The Potency was “inactive”.

**Q.** And the Potency [10]?
**A.** The Potency was “inactive”.

**Q.** And the Potency [11]?
**A.** Its Potency is “inactive”.

**Q.** And the Potency [12]?
**A.** The Potency was “inactive”.

**Q.** What about the Potency [13] of the same compound?
**A.** Its Potency is “inactive”.

**Q.** And the Potency [14]?
**A.** Its Potency is “inactive”.
